# Bioassay records as filed in PubChem BioAssay.
# TDP1 block = TDP1 (human) enzyme inhibition; Q9NUW8; Potency, µM (highest dose often 130 µM), for the others: top-dose activity change, negative = inhibition, hits mostly inhibitors; 0.28% of 350,000 active; recombinant TDP1, AlphaScreen DNA substrate cleavage; note: potency is the fitted concentration of half-maximal effect; nearly all actives have a fitted effect of over 40% in size
# Target sequence (Q9NUW8 whole entry, looked up): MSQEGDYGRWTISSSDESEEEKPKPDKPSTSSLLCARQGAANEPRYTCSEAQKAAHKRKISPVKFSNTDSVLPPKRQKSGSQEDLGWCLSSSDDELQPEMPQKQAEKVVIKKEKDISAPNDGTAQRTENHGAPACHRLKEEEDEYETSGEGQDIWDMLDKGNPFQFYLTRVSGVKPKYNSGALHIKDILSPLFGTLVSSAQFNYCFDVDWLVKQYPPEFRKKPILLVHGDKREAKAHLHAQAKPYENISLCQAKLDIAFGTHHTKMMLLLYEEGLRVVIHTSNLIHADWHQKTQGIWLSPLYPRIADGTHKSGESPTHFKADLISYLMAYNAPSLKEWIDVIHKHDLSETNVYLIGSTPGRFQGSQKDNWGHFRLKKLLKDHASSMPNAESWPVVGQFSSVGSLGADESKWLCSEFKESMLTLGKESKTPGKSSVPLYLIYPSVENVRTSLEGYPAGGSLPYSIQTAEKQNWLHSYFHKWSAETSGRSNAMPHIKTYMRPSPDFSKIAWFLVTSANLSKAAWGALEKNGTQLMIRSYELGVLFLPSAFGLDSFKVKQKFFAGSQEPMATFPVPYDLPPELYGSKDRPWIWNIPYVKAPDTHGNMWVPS
#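 Recombinant human Tdp1 (E. coli-expressed, 1 nM final) preincubated with compounds 15 min at room temperature, then 5'-biotin/3'-phosphotyrosine-FITC DNA substrate (15 nM final) added for 5 min. AlphaScreen beads (10 ug/ml final) added 10 min; cleavage lowers signal.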
# Giardia killer = Giardia lamblia killing; Giardia lamblia trophozoite viability; activity change, % at 7.66 µM, hits read low; 0.15% of 340,000 active; AID 540267; in the data active = activity change below about -80%; inconclusive = between about -30% and that limit;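 note: parasites exposed to compound for two days anaerobically before the ATP read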
#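 Trophozoite viability was measured as ATP-dependent luminescence, read 15-30 min after reagent addition. Before that, parasites at 100 cells/well were exposed to compounds for 48 h, anaerobically, at 37 deg C.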
# ELG1 DNA repair = blocks ELG1-dependent DNA repair in HEK293T cells | AID 504467 | HEK293T ELG1-luciferase reporter, luminescence, 16 h; DNA damage induced by 5-fluorouridine | Potency, µM (doses to about 46.1 µM), without a hit: at the top dose activity change, negative = inhibition, hits mostly inhibitors | 2.3% of 330,000 active; note: potency is the fitted concentration of half-maximal effect; nearly all actives have a fitted effect of over 55% in size
#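 Overnight (16 hr) co-exposure of 2,000 cells/well to 5-fluorouridine and compound at 37 °C preceded detection. Luciferase was quantified via ONE-Glo luminescence; loss of signal denotes inhibition.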
# DT40 TDP1 no CPT = qHTS for Inhibitors of human tyrosyl-DNA phosphodiesterase 1 (TDP1): qHTS in cells in absence of CPT; DT40 Tdp1-/- hTDP1 cells, no CPT, ATP luminescence, 48 h; Potency, µM (series often up to 46.2 µM), inactives show top-dose activity change, negative = growth inhibition, most hits filed as inhibitors; 15% of 420,000 active; note: potency is the fitted concentration of half-maximal effect; nearly all actives have a fitted effect of over 55% in size
#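 Camptothecin absent (DMSO only). Human TDP1-complemented DT40 knockout cells, 400 cells/well, 37 °C for minimum 48 hr; ATP measured via CellTiter-Glo, 30 min dark incubation, luminescence.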
# DT40 TDP1 CPT = growth inhibition of DT40 Tdp1-/-;hTDP1 cells with camptothecin (screen for TDP1 inhibitors); chicken DT40 Tdp1-/-;hTDP1 cells + 20 nM CPT, ATP luminescence, 48 h; Potency, µM (top dose mostly 46.2 µM), for the others: at the highest dose activity change, negative = growth inhibition, hits mostly inhibitors; 12% of 420,000 active; AID 686979; note: potency is the fitted concentration of half-maximal effect; nearly all actives have a fitted effect of over 55% in size
#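 Chicken DT40 Tdp1-/- cells complemented with human TDP1, 400 cells/well, exposed to compounds plus 20 nM camptothecin for at least 48 h at 37 C; viability read as ATP content by CellTiter-Glo luminescence.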
# IL-1B inflam inh = blocks inflammasome-driven IL-1 beta release | THP-1 LPS/ATP IL-1B secretion, AlphaLISA, 16 h; hits give low values | activity change, % at 57.5 µM | 4.7% of 360,000 active | AID 743279; in the data active = activity change below about -50%; inconclusive = mostly about -30% to -49%
#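 Secreted IL-1B measured by AlphaLISA bead assay after 16 h compound exposure of THP-1 cells; compounds (final up to 57.5 uM) added 1 h before LPS (250 ng/mL) and ATP (1.25 mM) stimulation; lower signal means less secretion.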
# * = called active by the depositor; i = inactive; ? = inconclusive; · = not tested or not shown; [ ] = dose if it differs, or a comment. Sampled rows, rich in hits. Any-hit rate of the full collection: about 19%. Unless noted, calls come from the whole dose curve; as a rule, active = well fitted curve in the direction sought with a large enough effect; inconclusive = small, poorly fitted or top-dose-only effect, or another doubt; inactive = no such curve, though single readings can be large; an effect the other way counts as inactive or inconclusive. % is set by controls: 0 for no effect and ±100 for the full control effect.
SMILES,TDP1 block,Giardia killer,ELG1 DNA repair,DT40 TDP1 no CPT,DT40 TDP1 CPT,IL-1B inflam inh
O=C(CSc1nnc(-c2ccccc2)c(-c2ccccc2)n1)NC1CCCCC1,3%,·,·,?,?,·
COc1cccc(CNC(=O)c2c(OC)cc(=O)n3c2CCN(C(=O)c2ccc(C)nc2)CC3)c1,·,·,·,6%,8%,·
O=C(c1cn(Cc2ccccc2)nc1-c1cccnc1)N1CCN(Cc2c(F)cccc2Cl)CC1,-9%,7,9.2µM*,29µM*,?,17
CCOc1ccc(C(=O)NCc2ccco2)cc1OC,·,1,2%,-3%,-9%,-6
Cc1cc(-n2c(C)cc(C(=O)CSc3nnnn3-c3ccc(Cl)cc3)c2C)no1,2%,5,-22%,7.3µM*,?,-1
C[C@@H](C(=O)NCc1ccc(S(C)(=O)=O)cc1)[C@@H]1C[C@@]1(C)[C@@H](NC(=O)OCc1ccccc1)c1ccccc1,0%,38,?,15µM*,21µM*,-4
CCC(C(=O)NC(C)(C)C)n1c(-c2ccc(C)cc2)nc2ccccc21 (stereo not given),·,·,·,-26%,-29%,1
CC(=O)c1c(N2CCCCC2)nc(=S)n(-c2ccccc2)c1C,-2%,60,15%,5.8µM*,12µM*,-9
CCCCNC(=O)c1c(CSc2ccc(Cl)cc2)noc1C(=O)NCc1ccccc1,·,3,·,?,18µM*,13
Clc1nssc1=Nc1nncs1,-5%,-28,6%,7.3µM*,5.8µM*,-73*
COc1ccc(N2CC(NC(=O)c3ccc(OC(C)C)cc3)CC2=O)cc1 (stereo not given),5%,·,·,?,-9%,·
Cc1cccc(N/N=C(\C(N)=O)C2=NC(C)(C)Cc3ccccc32)c1,9%,-4,-18%,26µM*,?,-14
CN1CCN(C(=O)c2ccccc2Nc2ccc(SC(F)F)cc2)CC1,0%,5,-5%,16µM*,?,-18
Cc1cc(N/N=C/c2ccc(O)cc2O)nc(N2CCOCC2)n1,10%,-3,?,-28%,-3%,-6
Cc1ccc(N2C(=O)CC(C)CC2=O)cc1,·,11,2%,4%,5%,21
COc1ccc(NS(=O)(=O)c2cnc(N)nc2)cc1Cl,5%,·,·,-15%,4%,·
CCOc1ccccc1N1CCN(C(=O)CSc2ccc3c(c2)OCCO3)CC1,3%,12,-16%,?,-16%,-12
COc1ccc(CN(Cc2ccccc2)C(=O)COC(C)=O)cc1COc1ccc(NC(C)=O)cc1,3%,-6,·,?,?,·
O=C(COc1cccc(C(F)(F)F)c1)NCC(c1ccco1)N1CCCC1 (stereo not given),1%,-2,10%,?,-10%,-23
CN(C)c1ccc(Nc2nc(N)c3ccccc3n2)cc1,·,?,?,13µM*,26µM*,-96*
O=C(COc1ncnc2c1cnn2-c1ccccc1)Nc1ccc(S(=O)(=O)N2CCCCC2)cc1,8%,6,?,?,16µM*,0
CN(C)C(CNC(=O)c1ccc(C(=O)c2ccccc2)cc1)c1ccccc1 (stereo not given),9%,14,27%,?,-15%,-19
O=C(CCN1C(=O)C2C3C=CC(C3)C2C1=O)NCCc1ccccc1 (stereo not given),1%,3,?,26µM*,?,26
Cc1cc(SCc2cc(=O)[nH]c3ccccc23)nc2ccccc12,6%,7,6%,?,23µM*,45
COc1ccc(-n2cc(C(=O)OCc3ccc(F)c(F)c3)c3ccccc3c2=O)cc1,0%,·,·,13%,1%,·
SMILES,TDP1 block,Giardia killer,ELG1 DNA repair,DT40 TDP1 no CPT,DT40 TDP1 CPT,IL-1B inflam inh
Cc1ccccc1CN1C(=O)CSCC1(C)C(=O)NCc1ccccc1 (stereo not given),·,·,·,-16%,-5%,-15
CCOc1cccc(-c2c(C(=O)N/N=C(\C)c3cccs3)nnn2-c2nonc2N)c1,1%,6,16µM*,?,?,36
CCCCN(C)C(=O)Cn1c(C2CC(=O)N(c3ccc(C)cc3)C2)nc2ccccc21 (stereo not given),9%,·,·,-23%,-11%,·
CC(C)(CNC(=O)c1cnn(-c2ncc3c(n2)-c2ccccc2CCC3)c1C1CC1)N1CCOCC1,·,·,·,-5%,-2%[9.04 µM],·
O=C(NCc1ccccc1)c1csc(-c2cccnc2)n1,1%,8,5.8µM*,5.8µM*,?,?
O=S1(=O)c2ccccc2Nc2ccccc21,·,-11,1%,-24%,8%,-73*
Cc1ccc(CCC(=O)Nc2ccc([N+](=O)[O-])cc2)o1,·,-7,?,?,-15%,-74*
COC(=O)Cc1ccc(NC(=S)Nc2cccc(C)n2)cc1,5%,6,?,18µM*,?,17
Cc1ccccc1C(=O)N1CCN(c2ccc(NC(=O)Cc3ccccc3)cc2)CC1,3%,-6,18µM*,?,?,0
CCN(CC)c1nc2ccccc2nc1C(=O)Nc1ccc(C(C)=O)cc1,2%,·,·,?,?,·
Cc1ccc(S(=O)(=O)N2CCN(c3ncccn3)CC2)cc1C,·,36,·,?,5.8µM*,12
CCOC(=O)c1cc(-c2ccc(/C=C3/C(=O)N(c4ccc(C(=O)O)cc4)N=C3C)o2)ccc1Cl,·,-17,-27%,15µM*,?,11
CCc1cccc(NC(=O)CCc2nc3sc4c(c3c(=O)[nH]2)CCCC4)c1,·,-2,-6%,10µM*,8.2µM*,18
CCc1ccc(NCc2cc3ccc(OC)cc3n(CC(=O)Nc3ccc(C(C)C)cc3)c2=O)cc1,8%,·,·,·,·,·
O=C(Nc1cccc(-c2nc3ccccc3s2)c1)c1cc(=O)c2ccccc2o1,-2%,3,9.2µM*,2.1µM*,?,0
C[C@@H]1OC(C2CCCCC2)N(C)[C@H]2C[C@H]3c4[nH]c5ccccc5c4CCN3C[C@@H]12 (stereo not given in full),·,·,·,?,21µM*,-11
